Results reported in PubChem BioAssay (NCATS).
Several values for one entry are separate records, joined by “and”; a condition that tells them apart may be missing. Equal values may be shown once. Results filed as inconclusive are left out. Activity calls are given as the source filed them. Unless noted, the call rests on the fitted dose curve; in most records, active means well fitted curve in the direction sought with a large enough effect; inconclusive means small, poorly fitted or top-dose-only effect, or another doubt; inactive means no such curve, though single readings can be large; an effect the other way counts as inactive or inconclusive.

Tests used:
[1] = qHTS assay for environmental chemicals that activate the Aryl hydrocarbon Receptor (AhR) signaling pathway (AID 651777); details: 1A2-DRE human hepatoma cells, luciferase, 24 h; activation: hits give high values; further: nearly all actives have a fitted effect of over 15% in size; further: potency means the concentration at half of the fitted maximal effect; on activation: % of control where 0% means no effect
In short: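 AhR activation is scored as a rise in luciferase from a stable DRE–CYP1A2 promoter construct in human hepatoma cells. Treatment lasts 24 hr at 37 C; detection uses One-Glo after 30 min at room temperature.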

[2] = target: Peroxisome proliferator-activated receptor alpha (Homo sapiens) (UniProt Q07869); assay: qHTS assay for small molecule agonists of the peroxisome proliferator-activated receptor alpha (PPARalpha) signaling pathway (AID 651778); details: PathHunter PPARalpha complementation, chemiluminescence, 6 h; hits give high values; further: % of control where 0% means no effect
Sequence of Peroxisome proliferator-activated receptor alpha (Homo sapiens) (Q07869 whole entry, looked up, the tested form may be a part): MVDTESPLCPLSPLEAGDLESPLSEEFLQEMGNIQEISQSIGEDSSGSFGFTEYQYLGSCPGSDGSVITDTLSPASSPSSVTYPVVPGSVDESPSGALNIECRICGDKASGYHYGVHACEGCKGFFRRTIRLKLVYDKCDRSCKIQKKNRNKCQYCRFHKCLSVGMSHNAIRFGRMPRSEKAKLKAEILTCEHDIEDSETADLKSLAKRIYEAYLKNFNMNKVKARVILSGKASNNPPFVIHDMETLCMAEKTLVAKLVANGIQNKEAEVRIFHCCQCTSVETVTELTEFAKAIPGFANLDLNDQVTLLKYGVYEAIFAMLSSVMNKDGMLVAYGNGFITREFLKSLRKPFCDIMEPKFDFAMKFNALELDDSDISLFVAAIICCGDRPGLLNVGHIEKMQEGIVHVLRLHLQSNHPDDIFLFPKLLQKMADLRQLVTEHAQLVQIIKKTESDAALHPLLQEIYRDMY
In short: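 Enzyme-fragment complementation assay in which ligand-bound PPARalpha translocates and forms an active enzyme that generates chemiluminescence. Cells were plated overnight, exposed to compound for 6 hr at 37 C, and then given detection reagent for 60 min at room temperature.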

[3] = target: Nuclear receptor ROR-gamma (Homo sapiens) (UniProt P51449); assay: qHTS assay for small molecule antagonists of the retinoid-related orphan receptor gamma (ROR-gamma) signaling pathway (AID 651802);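 further: CHO cells with doxycycline-induced ROR-gamma expression; series mostly up to about 92 µM; on the % scale 0 is the no-effect control and ±100 the full control effect; nearly all actives have a fitted effect of over 60% in size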
Sequence of Nuclear receptor ROR-gamma (Homo sapiens) (P51449 whole entry, looked up): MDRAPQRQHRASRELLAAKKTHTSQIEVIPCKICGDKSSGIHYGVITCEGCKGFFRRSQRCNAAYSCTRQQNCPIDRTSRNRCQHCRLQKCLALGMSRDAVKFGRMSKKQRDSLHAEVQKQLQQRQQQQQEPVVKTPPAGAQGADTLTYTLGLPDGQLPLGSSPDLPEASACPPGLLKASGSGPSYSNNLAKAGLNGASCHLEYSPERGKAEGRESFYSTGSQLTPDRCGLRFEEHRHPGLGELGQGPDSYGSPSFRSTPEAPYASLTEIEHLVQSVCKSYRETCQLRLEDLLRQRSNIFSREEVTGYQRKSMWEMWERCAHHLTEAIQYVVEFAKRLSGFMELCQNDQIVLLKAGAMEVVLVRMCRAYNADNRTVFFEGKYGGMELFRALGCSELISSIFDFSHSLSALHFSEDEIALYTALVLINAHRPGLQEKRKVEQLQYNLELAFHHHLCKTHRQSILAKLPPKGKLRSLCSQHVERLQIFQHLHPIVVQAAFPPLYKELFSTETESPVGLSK
In short: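 Antagonism is scored as a fall in luminescence from a RORE-luciferase reporter in CHO cells expressing ROR under a TET-inducible promoter, measured 16hr after doxycycline induction in the presence of compound.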

[4] = qHTS assay for small molecule agonists of the antioxidant response element (ARE) signaling pathway measured by Nrf2-dependant transcriptional activity (AID 720636; active means well fitted curve in the direction sought with a large enough effect in the repeat runs; an effect the other way counts as inactive or inconclusive; further: potency means the concentration at half of the fitted maximal effect;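 on activation: HepG2 cells with an ARE-driven luciferase reporter; % of control where 0% means no effect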)
In short: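 First, ARE-luc HepG2 cells attached for 6 hr at 37 C in 1% dialyzed FBS medium. Next, compound or DMSO was added and incubated 16 hr. Finally, ONE-Glo reagent was added and luminescence measured after 30 min.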

[5] = qHTS assay for small molecule antagonists of the retinoid-related orphan receptor gamma (ROR-gamma) signaling pathway - cell viability counter screen (AID 720652; active means well fitted curve in the direction sought with a large enough effect in the repeat runs; an effect the other way counts as inactive or inconclusive;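 further: CHO reporter cells with doxycycline-induced ROR-gamma expression; series mostly up to about 92 µM; compound exposure lasted 16 hr before ATP read; on the % scale 0 is the no-effect control and ±100 the full control effect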)
In short: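 Cytotoxicity is quantified via intracellular ATP (CellTiter-Glo luminescence) in doxycycline-induced CHO ROR response element-luciferase reporter cells treated with compound for 16 hr at 37 C, 5% CO2.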

[6] = qHTS Assay for Identifying Gametocytocidal Compounds (AID 743244);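 further: on the % scale 0 is the no-effect control and ±100 the full control effect; actives lower the fluorescent signal which means gametocytes are killed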; details: P. falciparum 3D7 stage III-V gametocytes, alamarBlue, 72 h; max response: hits give low values
In short: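 Late gametocytes (III–V), P. falciparum 3D7; 72 h drug, then 24 h alamarBlue; resazurin reduction read by fluorescence.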

[7] = qHTS assay for cell viability of HEK293 cells (AID 743288); details: ATP luminescence (CellTiter-Glo), 18 h; max response: hits give low values; further: on the % scale 0 is the no-effect control and ±100 the full control effect; nearly all actives have a fitted effect of over 50% in size
In short: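 Total intracellular ATP, measured with a luciferase-coupled reagent, indicates the number of viable HEK293 cells. Exposure to test chemicals lasts 18 h at 37 C in 1,536-well format at 2,000 cells/well.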

[8] = qHTS assay for cell viability of the p53RE-bla HCT-116 cell line (AID 743292); further: on the % scale 0 is the no-effect control and ±100 the full control effect; nearly all actives have a fitted effect of over 55% in size
In short: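 Quantitative high-throughput format: compounds in DMSO were pinned onto p53RE-bla HCT-116 cells (4,000/well) and incubated 16 h at 37 C. Total intracellular ATP, read by CellTiter-Glo luminescence, reflects viable cell number.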

[9] = target: Arylsulfatase A (Homo sapiens) (UniProt P15289); assay: qHTS screen for enhancers of Arylsulfatase A (ASA1): LOPAC Validation Assay (AID 720538); details: outcome: dose series up to 57.5 µM
Sequence of Arylsulfatase A (Homo sapiens) (P15289 whole entry, looked up): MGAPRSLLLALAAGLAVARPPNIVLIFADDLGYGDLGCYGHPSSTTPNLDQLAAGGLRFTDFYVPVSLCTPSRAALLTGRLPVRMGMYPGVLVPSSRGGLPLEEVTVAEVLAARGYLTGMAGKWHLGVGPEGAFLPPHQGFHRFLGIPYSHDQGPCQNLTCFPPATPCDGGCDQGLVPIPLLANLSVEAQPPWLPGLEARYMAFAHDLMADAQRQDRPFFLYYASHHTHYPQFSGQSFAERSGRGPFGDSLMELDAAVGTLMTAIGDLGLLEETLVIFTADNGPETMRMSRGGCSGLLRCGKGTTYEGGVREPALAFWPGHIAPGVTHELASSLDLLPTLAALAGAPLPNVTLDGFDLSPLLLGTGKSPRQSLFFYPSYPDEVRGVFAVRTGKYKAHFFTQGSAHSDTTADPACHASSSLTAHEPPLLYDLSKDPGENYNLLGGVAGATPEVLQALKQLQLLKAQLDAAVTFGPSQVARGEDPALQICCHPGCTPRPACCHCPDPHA
In short: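 Enhancer assay in patient-derived MLD fibroblasts carrying ASA-I179S: 48 h compound exposure at 37 C, then 14 h room-temperature pNCS turnover (0.5 mM final) in lysis buffer. Read by fluorescence at 525/598 nm after NaOH stop.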

[10] = qHTS for compounds that reverse cellular toxicity of Amyloid beta (A-beta) peptide in yeast: LOPAC Validation Assay (AID 720559);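 further: plate controls were DMSO for no effect and equimolar ferric chloride plus clioquinol rescue for full effect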
In short: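 Rescue of A-beta toxicity was scored as yeast growth by 600 nm absorbance after 48 hr at 30 C with compound. Normalization used DMSO (negative) and equimolar ferric chloride plus clioquinol (positive).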

[11] = qHTS for Activators of Parkin Expression: LOPAC Validation Assay (NLuc Reporter) (AID 720572;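 further: 0% = DMSO and 100% = positive control compound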)
In short: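 Neuronal cells with a Parkin promoter-driven FLuc/NLuc coincidence reporter were treated 24 h at 37 C in 7-point dose response (LOPAC). NLuc luminescence read after FLuc; signals normalized to DMSO and positive control (100%).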

[12] = qHTS for Activators of Parkin Expression: LOPAC Validation Assay (FLuc Reporter) (AID 720573;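 further: 0% = DMSO and 100% = positive control compounds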)
In short: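 FLuc signal from Parkin-promoter coincidence reporter neuronal cells, normalized to DMSO and positive control (100%). Cells (1,500/well) pre-incubated 24 h, then exposed to LOPAC compounds in 7-point dose response for 24 h at 37 C, 5% CO2.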

[13] = target: T1, Hexokinase-4 (Homo sapiens) + Glucokinase regulatory protein (Homo sapiens) (UniProt P35557+Q14397); assay: qHTS assay for inhibitors of recombinant human GCK-GKRP interaction: Diaphorase-coupled assay (AID 743205)
T1 sequence (P35557 whole entry, looked up): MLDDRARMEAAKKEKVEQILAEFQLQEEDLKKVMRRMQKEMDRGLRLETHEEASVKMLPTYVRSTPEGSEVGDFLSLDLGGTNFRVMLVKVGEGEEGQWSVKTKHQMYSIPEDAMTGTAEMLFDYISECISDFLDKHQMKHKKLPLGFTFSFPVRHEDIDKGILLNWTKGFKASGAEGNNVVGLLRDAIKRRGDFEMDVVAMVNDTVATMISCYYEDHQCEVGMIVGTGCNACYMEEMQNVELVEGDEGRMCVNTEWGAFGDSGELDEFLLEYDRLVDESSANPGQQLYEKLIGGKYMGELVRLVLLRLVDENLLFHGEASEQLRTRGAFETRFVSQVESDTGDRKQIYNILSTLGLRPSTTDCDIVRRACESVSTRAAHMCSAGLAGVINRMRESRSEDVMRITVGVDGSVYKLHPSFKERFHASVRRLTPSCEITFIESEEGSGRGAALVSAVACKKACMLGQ
T1 sequence (Q14397 whole entry, looked up): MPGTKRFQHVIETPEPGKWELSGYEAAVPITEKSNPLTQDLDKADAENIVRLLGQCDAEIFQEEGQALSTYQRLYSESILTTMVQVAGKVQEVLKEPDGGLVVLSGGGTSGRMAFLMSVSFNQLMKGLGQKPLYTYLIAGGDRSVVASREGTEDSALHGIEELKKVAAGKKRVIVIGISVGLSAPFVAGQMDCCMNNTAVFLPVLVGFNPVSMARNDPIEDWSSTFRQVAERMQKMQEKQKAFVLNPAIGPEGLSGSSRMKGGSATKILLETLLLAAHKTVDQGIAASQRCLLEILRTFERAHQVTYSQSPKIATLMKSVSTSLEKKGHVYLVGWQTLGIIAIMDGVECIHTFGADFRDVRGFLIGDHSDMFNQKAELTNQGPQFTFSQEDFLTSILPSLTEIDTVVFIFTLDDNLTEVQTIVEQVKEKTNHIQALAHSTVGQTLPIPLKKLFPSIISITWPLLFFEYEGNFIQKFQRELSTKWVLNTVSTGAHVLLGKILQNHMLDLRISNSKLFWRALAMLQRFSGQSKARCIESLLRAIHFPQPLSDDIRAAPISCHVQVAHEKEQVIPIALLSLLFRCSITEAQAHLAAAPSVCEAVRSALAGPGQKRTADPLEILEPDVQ
In short: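 A kinetic fluorescence read (Ex 525/Em 590 nm, every minute for 30 minutes) tracked resorufin from a G6PDH-diaphorase coupled GCK reaction. It contained 10 nM GST-GCK, 10 nM FLAG-GKRP, 5 mM glucose, 0.4 mM ATP in Hepes pH 7.6. Normalized to with/without-enzyme DMSO controls.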

[14] = target: T1, Hexokinase-4 (Homo sapiens) + Glucokinase regulatory protein (Homo sapiens); assay: qHTS assay for inhibitors of recombinant human GCK-GKRP interaction: ADP-Glo assay (AID 743206);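 further: plate controls were DMSO plus enzyme for no effect and no enzyme for full effect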
In short: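 GST-GCK and FLAG-GKRP (15 nM each in the dispensed mix, with 2 uM S6P) react with 0.4 mM ATP and 5 mM glucose (final) in Hepes pH 7.6 for 60 min at room temperature. ADP is measured by ADP-Glo luminescence.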

[15] = target: T1, Hexokinase-4 (Homo sapiens) + Glucokinase regulatory protein (Homo sapiens); assay: qHTS assay for inhibitors of recombinant human GCK-GKRP interaction: HTRF assay (AID 743207);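 further: 0% = DMSO with GCK present and -100% = DMSO wells lacking GCK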
In short: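 After 60 min equilibration at room temperature with anti-FLAG XL665 and anti-GST antibodies, FRET ratio (665/615 nm, excitation 320 nm) was read. Proteins: GST-GCK and FLAG-GKRP, each 5 nM, plus 2 uM S6P, pH 7.1 buffer; GCK-free wells define minimum signal.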

[16] = target: Tyrosine-protein kinase Yes (Homo sapiens) (UniProt P07947); assay: qHTS for small molecule inhibitors of Yes1 kinase: Primary Screen (AID 686947); further: nearly all actives have a fitted effect of over 60% in size; further: potency means the concentration at half of the fitted maximal effect
Sequence of Tyrosine-protein kinase Yes (Homo sapiens) (P07947 whole entry, looked up): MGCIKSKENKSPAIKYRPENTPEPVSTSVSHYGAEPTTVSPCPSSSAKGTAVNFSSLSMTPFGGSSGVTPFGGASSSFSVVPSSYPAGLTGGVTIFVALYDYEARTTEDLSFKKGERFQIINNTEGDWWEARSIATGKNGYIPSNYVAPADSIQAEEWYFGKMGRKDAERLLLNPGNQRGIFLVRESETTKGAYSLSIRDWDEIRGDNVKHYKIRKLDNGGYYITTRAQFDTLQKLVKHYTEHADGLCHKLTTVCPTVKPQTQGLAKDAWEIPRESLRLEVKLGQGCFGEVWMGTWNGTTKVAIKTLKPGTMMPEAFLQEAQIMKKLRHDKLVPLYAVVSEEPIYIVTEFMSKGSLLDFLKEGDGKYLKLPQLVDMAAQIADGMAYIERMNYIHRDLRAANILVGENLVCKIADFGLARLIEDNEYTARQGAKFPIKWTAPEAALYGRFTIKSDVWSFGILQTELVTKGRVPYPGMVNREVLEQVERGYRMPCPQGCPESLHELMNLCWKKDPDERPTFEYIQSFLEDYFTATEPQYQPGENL
In short: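 ADP-Glo luminescence readout; final 4 nM Yes1, 0.1 mM ATP, 0.3 mg/mL poly(E4Y), Tris pH 7.5, MgCl2, DTT, Brij-35. 20 min compound preincubation, 60 min reaction at RT. Normalized to DMSO wells with and without enzyme.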

[17] = qHTS for small molecule inhibitors of Yes1 kinase: Counter Assay (AID 686950);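 further: no kinase present so only ADP-Glo detection of a fixed ADP amount is tested; luminescence from ADP-Glo reporting ADP in a fixed ATP and ADP mixture; series mostly up to about 77 µM; 0% = DMSO wells with ATP plus ADP and -100% = ATP-only wells without ADP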
In short: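 Enzyme-free detection counter-screen: compounds preincubated 20 min in buffer, then 0.08 mM ATP plus 0.02 mM ADP added for 60 min at room temperature; ADP-Glo luminescence. Buffer 50 mM Tris pH 7.5, 10 mM MgCl2, 150 mM NaCl; normalized to ATP+ADP and ATP-only controls.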

[18] = qHTS assay to identify small molecules that stimulate interleukin-8 (IL-8) secretion (AID 651758; active means well fitted activation curve with a large enough effect in the signal ratio; the % refers to the signal ratio; further: 0% is about no effect)
In short: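 THP-1 cells (2000/well) exposed to compound 16 h at 37 C; secreted IL-8 then detected by HTRF with cryptate- and XL665-labelled anti-IL-8 antibody pair after 1-3 h at room temperature.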

O=C(O)Cc1cccc2ccccc12
inactive: activation [1] 0.508% and -1.02% | max response [2] -0.727% and -1.42% | Potency [3] | Potency [4] | Potency [5] | max response [6] 19.3% and -5.56% | max response [7] 1.25% and 0.847% | Potency [8]

O=c1cc(-c2ccccc2)oc2cc(O)cc(O)c12
inactive: max response [2] -1.65% | max response [7] -14.1% | Potency [8]
active: Potency [1] 39.8 µM | Potency [4] 13.7 µM

O=C1NC(=O)C(c2ccccc2)(c2ccccc2)N1
inactive: activation [1] -0.809% and 0.125% and -0.632% | max response [2] -3.11% and -0.24% and -0.609% | Potency [3] | outcome [9] | outcome [10] | Potency [11] | Potency [12] | Potency [4] | Potency [5] | outcome [13] | outcome [14] | outcome [15] | max response [6] -6.42% and 2.98% and 10.3% | max response [7] 6.32% and -2.27% and 1.15% | Potency [8]

COc1cccc2c1CCCC2CCCN1CCN(C2CCCCC2)CC1 (configuration not stated)
inactive: Potency [16] | outcome [17]

O=c1c(O)c(-c2ccc(O)cc2)oc2cc(O)cc(O)c12
inactive: max response [2] -3% and -2.05% | max response [7] 3.99% and -0.18% | Potency [8]

CC(=O)N[C@@H](CS)C(=O)O
inactive: activation [1] -0.0175% | max response [2] -0.248% | outcome [9] | outcome [10] | Potency [11] | Potency [12] | Potency [4] | outcome [13] | outcome [14] | outcome [15] | max response [6] 4.68% and -17% | max response [7] -3.84% | Potency [8]

CC(=O)N(C)C1(c2ccccc2)CCN(CCC[C@]2(c3ccc(Cl)c(Cl)c3)CCCN(C(=O)c3ccccc3)C2)CC1
inactive: Potency [16] | outcome [17]

CN(C)CCC(c1ccccc1)c1ccccn1 (configuration not stated)
inactive: activation [1] -0.0214% | max response [2] -0.672% | outcome [9] | outcome [10] | Potency [11] | Potency [12] | Potency [4] | Potency [5] | outcome [13] | outcome [14] | outcome [15] | max response [6] 15.2% | max response [7] 2.94% | Potency [8]

CCOc1ccc(Nc2nc(-c3c(C)nc4ccccn34)cs2)cc1
inactive: Potency [16] | outcome [17]

CCCCC1C(=O)N(c2ccccc2)N(c2ccccc2)C1=O
inactive: outcome [18] | activation [1] -1.23% and 0.389% | max response [2] -2.74% and -1.79% | Potency [3] | outcome [9] | outcome [10] | Potency [12] | Potency [4] | Potency [5] | outcome [13] | outcome [14] | outcome [15] | max response [6] -1.91% and -0.936% and 31.1% | max response [7] -8.44% and -3.31% | Potency [8]

O=c1[nH]cnc2c1ncn2[C@H]1CC[C@@H](CO)O1
inactive: outcome [18] | activation [1] -1.42% and 4.55% | max response [2] -3.68% and -4.63% | Potency [3] | Potency [4] | Potency [5] | max response [6] -6.96% | max response [7] -8.26% and -9.92% | Potency [8]

CCn1cc(C(=O)O)c(=O)c2ccc(C)nc21
inactive: max response [2] -3.78% and -0.0141% | Potency [3] | outcome [9] | outcome [10] | Potency [11] | Potency [12] | Potency [4] | Potency [5] | max response [6] 5.72% and 15.6% | max response [7] 1.7% and -2.87% | Potency [8]

O=C(CCCCCCC(=O)Nc1ccccc1)NO
inactive: Potency [16]

CC(=O)O[C@]1(C(C)=O)CC[C@H]2[C@@H]3C=C(Cl)C4=CC(=O)[C@@H]5C[C@@H]5[C@]4(C)[C@H]3CC[C@@]21C
inactive: activation [1] 1.28% and -0.271% | max response [2] 0.54% and -4.74% | outcome [9] | outcome [10] | Potency [11] | Potency [12] | Potency [4] | Potency [5] | outcome [13] | outcome [14] | outcome [15] | max response [6] 5.83% | max response [7] -22.8% | Potency [8]

OC[C@H]1O[C@@H](n2cnc3c2NC=NC[C@@H]3O)C[C@H]1O
inactive: outcome [17] | max response [6] 12.6%
active: Potency [16] 21.8 µM
